# Screening results (PubChem BioAssay)
# Gal4-VP16 FLuc – VP16 counterscreen qHTS for inhibitors of ROR gamma transcriptional activity; 3.5% of 310,000 active; Drosophila S2 Gal4-VP16 UAS-luciferase, luminescence, 20 h; Potency, µM (top dose mostly 53.6 µM), inactives show top-dose activity, negative = inhibition, hits mostly inhibitors;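 further: Gal4-VP16 expression switched on by copper sulfate through the metallothionein promoter; nearly all actives have a fitted effect of over 50% in size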
# DT40 TDP1 no CPT – qHTS for Inhibitors of human tyrosyl-DNA phosphodiesterase 1 (TDP1): qHTS in cells in absence of CPT; DT40 Tdp1-/- hTDP1 cells, no CPT, ATP luminescence, 48 h; 15% of 420,000 active; Potency, µM (highest dose often 46.2 µM), for the others: top-dose activity change, negative = growth inhibition, hits mostly inhibitors; further: nearly all actives have a fitted effect of over 55% in size
#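 Compound effects on proliferation are scored in DT40 Tdp1-/-;hTDP1 cells in the absence of CPT. ATP levels (CellTiter-Glo luminescence) are recorded after a ≥48 hr, 37 °C incubation.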
# ELG1 DNA repair – qHTS screen for small molecules that inhibit ELG1-dependent DNA repair in human embryonic kidney (HEK293T) cells expressing luciferase-tagged ELG1; HEK293T ELG1-luciferase reporter, luminescence, 16 h; DNA damage induced by 5-fluorouridine; Potency, µM (titrated, usually from 46.1 µM), for the others: at the top dose activity change, negative = inhibition, hits mostly inhibitors; 2.3% of 330,000 active; AID 504467, 2011; further: nearly all actives have a fitted effect of over 55% in size
#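 Overnight (16 hr) co-exposure of 2,000 cells/well to 5-fluorouridine and compound at 37 °C preceded detection. Luciferase was quantified via ONE-Glo luminescence; loss of signal denotes inhibition.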
# 12-LOX inh – Primary qHTS assay for inhibitors of human arachidonate 12S-lipoxygenase (ALOX12): Round 2; purified 12hLO, xylenol orange hydroperoxide absorbance; Potency, µM (highest dose often 108 µM), for inactives: at the top dose activity change, negative = inhibition, hits mostly inhibitors; 1.1% of 580,000 active; AID 1671190, 2021
# Target sequence (P18054 whole entry, looked up): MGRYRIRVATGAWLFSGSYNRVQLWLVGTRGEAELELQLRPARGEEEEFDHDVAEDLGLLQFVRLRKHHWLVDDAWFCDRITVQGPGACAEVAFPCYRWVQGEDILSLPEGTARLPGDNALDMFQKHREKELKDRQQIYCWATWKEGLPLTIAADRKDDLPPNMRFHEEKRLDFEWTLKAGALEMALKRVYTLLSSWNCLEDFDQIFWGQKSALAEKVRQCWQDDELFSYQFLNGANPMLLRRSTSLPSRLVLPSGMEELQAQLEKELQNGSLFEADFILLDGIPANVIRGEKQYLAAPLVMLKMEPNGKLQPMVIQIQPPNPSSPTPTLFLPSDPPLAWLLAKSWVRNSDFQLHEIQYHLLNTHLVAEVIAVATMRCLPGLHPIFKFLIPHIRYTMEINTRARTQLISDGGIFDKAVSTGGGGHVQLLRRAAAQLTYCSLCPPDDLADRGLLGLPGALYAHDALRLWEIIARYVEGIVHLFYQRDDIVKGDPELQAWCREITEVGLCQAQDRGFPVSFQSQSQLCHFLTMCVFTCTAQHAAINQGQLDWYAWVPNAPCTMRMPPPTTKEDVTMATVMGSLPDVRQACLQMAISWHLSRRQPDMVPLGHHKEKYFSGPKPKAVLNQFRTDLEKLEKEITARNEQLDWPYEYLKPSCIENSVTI
#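 Purified human 12hLO at 150 nM in 25 mM Hepes, 0.01% Triton X-100, pH 7.0, preincubated 15 min at room temperature with compound. Reaction started with 40 uM arachidonic acid, 30 min at room temperature. Hydroperoxide measured by Fe-xylenol orange, 573/405 nm absorbance ratio.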
# RORgamma inh – qHTS for inhibitors of ROR gamma transcriptional activity | Nuclear receptor ROR-gamma (Mus musculus), P51450 | Drosophila S2 Gal4-RORgamma UAS-luciferase reporter, 20 h | Potency, µM (series often up to 53.6 µM), inactives show at the highest dose activity change, negative = inhibition, usual class: inhibitors | 5.4% of 310,000 active; further: nearly all actives have a fitted effect of over 60% in size
#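 Read-out: Photinus luciferase luminescence; inhibitors lower reporter signal. Insect Schneider cells with Gal4-ROR gamma fusion under metallothionein promoter, UAS reporter; 700 uM final copper sulfate induction, 20 hr, ambient temperature.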
# DT40 TDP1 CPT – qHTS for Inhibitors of human tyrosyl-DNA phosphodiesterase 1 (TDP1): qHTS in cells in presence of CPT; chicken DT40 Tdp1-/-;hTDP1 cells + 20 nM CPT, ATP luminescence, 48 h; Potency, µM (highest dose often 46.2 µM), for inactives: top-dose activity change, negative = growth inhibition, actives largely listed as inhibitors; 12% of 420,000 active; AID 686979, 2013; further: nearly all actives have a fitted effect of over 55% in size
#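 Chicken DT40 Tdp1-/- cells stably complemented with human TDP1 were seeded at 400 cells/well in medium containing 20 nM camptothecin, exposed to pin-transferred compounds, and grown at 37 °C for at least 48 hr. Viability was read as ATP luminescence.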
# Starred values were filed as active, the others as inactive; ? = inconclusive; / = no result given; ! = a repeat was not active; [ ] = another dose, or the depositor's remark. The list is not random: actives were taken first. Their share in the collection is about 15%. The call rests on the fitted dose curve; in most records, active means well fitted curve in the direction sought with a large enough effect; inconclusive means small, poorly fitted or top-dose-only effect, or another doubt; inactive means no such curve, though single readings can be large; an effect the other way counts as inactive or inconclusive. On the % scale 0 is the no-effect control and ±100 the full control effect; potency means the concentration at half of the fitted maximal effect.
SMILES,Gal4-VP16 FLuc,DT40 TDP1 no CPT,ELG1 DNA repair,12-LOX inh,RORgamma inh,DT40 TDP1 CPT
CC1=C2C(=O)CC(c3ccc(Cl)cc3)CC2=Nc2ccccc2N1 (stereo not given),/,/,/,-20%,/,/
COc1ccc(C(O)C2c3c(cc4c(c3OC)OCO4)CCN2C)c(CO)c1OC (stereo not given),/,/,/,11%,/,/
Cc1cccc(CSc2ncnc3c2cnn3Cc2ccccc2)c1,0%,?,2%,0%,33%,-22%
CC(=O)N1CCCc2cc(S(=O)(=O)N3CCCC(C(=O)Nc4ccc(C)cc4C)C3)ccc21 (stereo not given),-6%,?,?,-2%,-16%,-27%
O=C(c1ccc2nc(N3CCOCC3)sc2c1)N1CCC(Cc2ccccc2)CC1,0.22µM*,23µM*,-18%,10%,?,?
O=C(Nc1ccc2c(c1)OCO2)Nc1ccc(F)cc1F,-5%,2.3µM*,?,-2%,?,3.7µM*
N#CCNC1CC(=O)N(c2ccc(F)cc2)C1=O (stereo not given),-2%,?,6%,42%,-29%,4.6µM*
CC1=CC(=O)C2=C(C)C[C@H](OC(=O)c3ccccc3Br)[C@@H]3[C@H](OC(=O)[C@H]3C)[C@@H]12,/,/,/,-90%,/,/
CCCCOc1ccc2cc(C(=O)N3CCC(C(N)=O)CC3)[nH]c2c1,/,/,/,12%,/,/
CCc1cccc(NC(=O)c2c(C)oc3ncnc(N4CCCCC4)c23)c1,/,9.2µM*,/,?,/,13µM*
COc1ccc(C(=O)/C=C/C(=O)N(CC(=O)NC2CCCCC2)Cc2ccccc2)c(O)c1,-26%,2.1µM*,?,-11%,14%,1.5µM*
N#Cc1ccccc1CN1CCCCCNC(=O)[C@@H]2CCC[C@@H]21,/,/,/,200%,/,/
CCOc1ccc(N2C(=O)C(Cl)=C(Nc3ccccc3O)C2=O)cc1,6%,13µM*,?,?,33%,21µM*
COc1cccc(-c2nc(N3CCN(c4ccccc4)CC3)c3ccccc3n2)c1O,-1%,16µM*,11%,10%,30%,?
C=CCN1C=C2C(=O)C(C)(OC(=O)C3CCCC3)C(=O)C=C2C=C1c1ccsc1 (stereo not given),2%,?,-4%,?,-6%,?
Cc1ccccc1N1CCN(c2ncnc3c2cnn3Cc2ccc(Cl)cc2)CC1,-1%,13µM*,?,63%,23%,13µM*
COc1ccc(S(=O)(=O)N2CCCN(CC(=O)Nc3ccc(OC)cc3OC)CC2)cc1,/,12µM*,/,-19%,/,?
N#C/C(=C/c1cn(-c2ccccc2)nc1-c1cccc(S(=O)(=O)N2CCCC2)c1)C(=O)NCc1ccco1,4%,12µM*,?,?,42%,13µM*
COc1ccc(C(NC(=O)CC(C)(C)C)c2ccccc2)cc1 (stereo not given),/,/,/,36%,/,/
COc1cccc(C(=O)NNC2=C(C(=O)C(F)(F)F)CCC2)c1,?,1.5µM*,?,217%,5.6µM*,2.1µM*
Cc1ccc(CSc2nc3ccncc3n2Cc2nc(-c3ccc(Cl)cc3)oc2C)cc1,/,?,/,0%,/,?
COc1ccc(CCN(C)C(=O)C2CCCN(C3CCN(Cc4ccccc4)CC3)C2)cc1OC (stereo not given),-11%,-28%,-9%,0.32µM*!,-13%,?
O=C(Nc1cccc(Cl)c1)C1CCCN(c2ncnc3c2nc2n3CCCCC2)C1 (stereo not given),/,?,/,?,/,5.2µM*
c1ccc(-c2ccc(OCCCn3cncn3)cc2)cc1,-8%,?,?,1.4µM*,?,?
Cc1nnc(SC(C)C(=O)c2c[nH]c3ccccc23)s1 (stereo not given),/,/,/,0%,/,/
SMILES,Gal4-VP16 FLuc,DT40 TDP1 no CPT,ELG1 DNA repair,12-LOX inh,RORgamma inh,DT40 TDP1 CPT
COc1cccc(C(O)c2nc(-c3cc(F)cc(F)c3)cs2)c1 (stereo not given),/,?,/,13%,/,21µM*
OCCN(Cc1ccccc1)CC(O)COc1ccc2c(c1)OCO2 (stereo not given),-8%,-2%,0%,23%,8%,3%
O=Cc1c[nH]c2cccc(OCc3ccccc3)c12,/,23µM*,?,-18%,/,?
O=C(NCC(c1cccs1)S(=O)(=O)c1cccs1)c1cccc(F)c1 (stereo not given),/,18µM*,/,0%,/,16µM*
O=C(Nc1cccnc1)c1cc(-c2ccccc2F)cc2c1OCCN2Cc1cccnc1,/,/,/,29%[176 µM],/,/
CC(=O)c1cccc(NC(=O)c2cccc3c(-c4cccnc4)coc23)c1,/,9.2µM*,/,0%,/,12µM*
CCN(Cc1cc2ccccc2[nH]c1=O)S(C)(=O)=O,/,/,/,2%,/,/
COc1cc(CN2CCC(C(=O)NC(c3ccc(-c4ccccc4)cc3)c3cnccn3)CC2)cc(OC)c1 (stereo not given),/,23µM*,/,?,/,9.2µM*
CCCCCNc1nc2ccccc2nc1NS(=O)(=O)c1cccc(C)c1,/,/,/,34%,/,/
CC(C)C(=O)Nc1c(C(=O)Nc2cccc(F)c2)oc2ccccc12,/,/,/,-38%,/,/
COc1cc(/C=N/Nc2ccccn2)ccc1OCC(C)C,?,10µM*,?,-10%,?,?
CN=C1NN=C(c2cc(C)n(-c3ccc(Cl)cc3)c2C)CS1,11%,?,?,?,-15%,0%
CC(C)(C)c1cc(NC(=O)Nc2ccc(Cl)c(Cl)c2)no1,/,/,/,-11%,/,/
